A short description of assay [1]: Nuclear factor erythroid 2-related factor 2/antioxidant responsive element (Nrf2/ARE) small molecule agonists: qHTS cell viability counter screen in human keratinocytes (AID 1919968; active = well fitted curve in the direction sought with a large enough effect in the repeat runs; an effect the other way counts as inactive or inconclusive; note: nearly all actives have a fitted effect of over 55% in size). A digest of the protocol:
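Viability counter-screen: KeratinoSens reporter cells, DMSO-delivered compounds, 23 h at 37 C, CellTiter-Fluor fluorescence.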

The nature of assay [2]: Nuclear factor erythroid 2-related factor 2/antioxidant responsive element (Nrf2/ARE) small molecule agonists: luciferase reporter gene qHTS assay in human keratinocytes (AID 1919969). Note: nearly all actives have a fitted effect of over 35% in size. Note: potency is the fitted concentration of half-maximal effect.
The target in assay [3] is Gonadotropin-releasing hormone receptor (Homo sapiens) (UniProt P30968). The assay can be described thus: Human gonadotropin-releasing hormone receptor (GnRHR) small molecule agonists, calcium flux assay in GnRHR-HEK293 cells (AID 1920063). Note: nearly all actives have a fitted effect of over 35% in size. A digest of the protocol:
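Tox21-format agonist screen using human GnRHR-expressing HEK293 cells and a fluorescent calcium dye; kinetic 3-min fluorescence reading after compound addition, 15-point concentration series run in triplicate.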

Assay [4] deals with KiSS-1 receptor (Homo sapiens) (UniProt Q969F8). The assay can be described thus: Human kisspeptin (KISS1R) small molecule agonists, calcium flux assay in KISS1R-HEK293 cells (AID 1920064; active = well fitted curve in the direction sought with a large enough effect in the repeat runs; an effect the other way counts as inactive or inconclusive). In a few lines:
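Intracellular calcium mobilization in KISS1R-HEK293 cells was recorded by fluorescence (Ex/Em 480/540) for 3 min following compound addition to cells pre-loaded 1 h with calcium dye.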

The nature of assay [5]: G protein-coupled receptor (GPCR) small molecule agonists, calcium flux assay: HEK293 wild type cell line counter screen (AID 1920065). In a few lines:
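In this agonist-mode screen, ATP is the positive control and DMSO the vehicle. Cells grow 18 h before a 1 h dye incubation at 37 C; signal is taken at Ex/Em 480/540 over 3 min.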

The nature of assay [6]: p53 small molecule agonists, cell-based qHTS assay with human liver microsomes (AID 1963577).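 Note: p53 response element beta-lactamase reporter cells with liver microsomes plus NADPH.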 In a few lines:
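With metabolic activation: human liver microsomes (0.5 mg/mL final) plus NADPH (0.5 mg/mL final) added alongside compounds to p53RE-bla cells; 16 h 37 C exposure; beta-lactamase read by LiveBLAzer fluorescence.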

The nature of assay [7]: p53 small molecule agonists, cell-based qHTS assay with rat liver microsomes (AID 1963578). Note: potency is the fitted concentration of half-maximal effect. In a few lines:
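Metabolic activation by rat liver microsomes and NADPH, each 0.5 mg/mL final, added right after compounds to p53RE-bla reporter cells (4,000/well, plated 5 h earlier). 16 h at 37 C, then LiveBLAzer substrate for 2 h at room temperature in the dark; fluorescence read-out.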

The nature of assay [8]: p53 small molecule agonists, cell-based qHTS assay with human liver microsomes: qHTS cell viability counter screen (AID 1963579). Note: nearly all actives have a fitted effect of over 45% in size. In a few lines: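 Metabolic activation used human liver microsomes and NADPH, both 0.5 mg/mL final, over 16 hours at 37 C on p53RE-bla cells (4,000/well). Cytotoxicity measured by CellTiter-Glo luminescence, 30 min at room temperature.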
Assay [9] is described as follows: p53 small molecule agonists, cell-based qHTS assay with rat liver microsomes: qHTS cell viability counter screen (AID 1963580). Note: nearly all actives have a fitted effect of over 45% in size. In a few lines:
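p53RE-bla HCT-116 cells were exposed 16 h at 37 C to compounds with rat liver microsomes (0.5 mg/mL) and NADPH (0.5 mg/mL). Viability was measured in the same wells as ATP content by CellTiter-Glo luminescence.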

A short description of assay [10]: p53 small molecule agonists, cell-based qHTS assay: qHTS cell viability counter screen (AID 1963581). Note: nearly all actives have a fitted effect of over 45% in size. In a few lines:
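Compounds are pinned onto HCT-116 p53RE-bla cells and left 16 h at 37 C. Following the reporter FRET read, ATP is quantified by CellTiter-Glo luminescence after 30 min at room temperature.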

Assay [11] in a line: p53 small molecule agonists, cell-based qHTS assay (AID 1963582; active = well fitted activation curve with a large enough effect in the signal ratio in the repeat runs, not every such curve was filed as active; the % refers to the signal ratio). In a few lines:
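Agonist activity was scored from beta-lactamase FRET fluorescence in p53RE-bla cells treated 16 h at 37 C with compounds in DMSO, substrate incubation being 2 h at room temperature.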

Assay [12] addresses 5-hydroxytryptamine receptor 2A (Homo sapiens) (UniProt P28223). The assay can be described thus: 5-hydroxytryptamine receptor 2A (HTR2A) small molecule antagonists, cell-based qHTS assay (AID 1963586). Note: nearly all actives have a fitted effect of over 45% in size. In a few lines:
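Antagonist-mode intracellular calcium assay: DOI (4 nM) added after 5 min compound pre-incubation at room temperature to dye-loaded HTR2A-CHO cells. Fluorescence followed for 3 min, sampled every second.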

Assay [13] has the same target. The assay is described as follows: 5-hydroxytryptamine receptor 2A (HTR2A) small molecule agonists, cell-based qHTS assay (AID 1963587). Note: nearly all actives have a fitted effect of over 30% in size. In a few lines:
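CHO cells stably expressing human HTR2A, plated 18 h, loaded with calcium dye 1 h at 37 C. Agonist mode: compounds added and intracellular calcium fluorescence recorded kinetically for 2 min at 1 sec intervals.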

Assay [14] has as its target Muscarinic acetylcholine receptor M1 (Homo sapiens) (UniProt P11229). The assay can be described thus: Cholinergic receptor muscarinic 1 (CHRM1) small molecule antagonists, cell-based qHTS assay (AID 1963588). Note: nearly all actives have a fitted effect of over 40% in size. In a few lines: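 CHRM1-CHO calcium-flux assay, antagonist mode. Cells were seeded 18 h, dye-loaded 1 h at 37 C and given compound for 5 min at RT, then acetylcholine was added at 50nM. FDSS fluorescence was read 3 min; 15 concentrations, three runs.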

Assay [15] shares this target. The assay is described as follows: Cholinergic receptor muscarinic 1 (CHRM1) small molecule agonists, cell-based qHTS assay (AID 1963589). Note: nearly all actives have a fitted effect of over 35% in size. In a few lines:
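Stable CHRM1-CHO cells (human receptor) were incubated 18 h, dye-loaded for 1 h at 37 C and exposed to test compounds for agonist activity, with calcium-dependent fluorescence followed kinetically.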

Assay [16] in a line: cAMP Responsive Elements (CRE) small molecule agonists, cell-based qHTS assay (AID 1963590). In a few lines: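 FRET-based beta-lactamase readout (LiveBLAzer B/G, 2 h RT) quantified CRE activation in HEK 293T CRE-bla cells after 3 h treatment with DMSO-dissolved compounds.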
A short description of assay [17]: cAMP Responsive Elements (CRE) small molecule antagonists, cell-based qHTS assay (AID 1963591; active = well fitted inhibition curve with a large enough effect in the signal ratio in the repeat runs, not every such curve was filed as active; the % refers to the signal ratio). In a few lines: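 qHTS in CRE-bla HEK 293T cells: compound in DMSO, then 0.25 uM NKH477 (final), 3 h at 37 °C/5% CO2; beta-lactamase FRET read-out after 2 h substrate incubation.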
For assay [18], the target named is Beta-2 adrenergic receptor (Homo sapiens) (UniProt P07550). The assay is described as follows: Adrenergic beta2 receptor (ADRB2) small molecule antagonists, cell-based qHTS assay (AID 1963592). Note: series mostly up to about 92 µM; nearly all actives have a fitted effect of over 50% in size. A digest of the protocol:
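Cells (CHO, stable ADRB2 overexpression) incubated 18-20hr at 37C; compounds added from DMSO; agonist mix (1nM isoproterenol, 100uM IBMX, 25uM Ro-20-1724) added; 0.5hr RT; d2-cAMP and anti-cAMP-cryptate added; 1hr RT; 665/615 nm read.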

Assay [19] has as its target D(2) dopamine receptor (Homo sapiens) (UniProt P14416). The assay is described as follows: Dopamine D2 receptor (DRD2) small molecule agonists, cell-based qHTS assay (AID 1963594). Note: nearly all actives have a fitted effect of over 35% in size. In a few lines: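 HEK293 cells stably expressing human DRD2, pre-treated with PDE inhibitor Ro20-1724 (0.1 mM final) and compound 10 min at room temperature, then stimulated with NKH477 (200nM […]) for 30 min. cAMP read by HTRF (665/620 nm).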

For assay [20] the target is unchanged. The assay can be described thus: Dopamine D2 receptor (DRD2) small molecule antagonists, cell-based qHTS assay (AID 1963595; active = well fitted inhibition curve with a large enough effect in the signal ratio in the repeat runs, with a control signal flat; the % refers to the signal ratio). A digest of the protocol:
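In this cell-based antagonist screen, compounds act for 10 min at room temperature before a 30 min challenge with 12 nM quinpirole and 200 nM NKH477. cAMP is quantified by HTRF competition in DRD2-HEK293 cells containing 0.1 mM Ro20-1724.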

Where “and” joins values, the source holds several entries; their conditions need not be identical. Equal entries are not always repeated. Records with an inconclusive call do not appear. Some structures have more than one record in an assay (separate samples or runs), and their calls can disagree. Calls of active or inactive are those of the source. Unless noted, calls come from the whole dose curve.

Sequence of Gonadotropin-releasing hormone receptor (Homo sapiens) (P30968 whole entry, looked up): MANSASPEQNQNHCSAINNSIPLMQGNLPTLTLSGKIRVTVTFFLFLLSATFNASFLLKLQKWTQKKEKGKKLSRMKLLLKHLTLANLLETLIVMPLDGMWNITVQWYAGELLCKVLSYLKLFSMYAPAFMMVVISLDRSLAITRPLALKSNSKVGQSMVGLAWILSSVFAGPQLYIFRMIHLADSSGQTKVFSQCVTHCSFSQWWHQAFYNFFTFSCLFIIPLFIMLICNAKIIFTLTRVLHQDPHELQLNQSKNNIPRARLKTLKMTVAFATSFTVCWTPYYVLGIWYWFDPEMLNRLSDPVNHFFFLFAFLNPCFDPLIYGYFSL
Sequence of Muscarinic acetylcholine receptor M1 (Homo sapiens) (P11229 whole entry, looked up): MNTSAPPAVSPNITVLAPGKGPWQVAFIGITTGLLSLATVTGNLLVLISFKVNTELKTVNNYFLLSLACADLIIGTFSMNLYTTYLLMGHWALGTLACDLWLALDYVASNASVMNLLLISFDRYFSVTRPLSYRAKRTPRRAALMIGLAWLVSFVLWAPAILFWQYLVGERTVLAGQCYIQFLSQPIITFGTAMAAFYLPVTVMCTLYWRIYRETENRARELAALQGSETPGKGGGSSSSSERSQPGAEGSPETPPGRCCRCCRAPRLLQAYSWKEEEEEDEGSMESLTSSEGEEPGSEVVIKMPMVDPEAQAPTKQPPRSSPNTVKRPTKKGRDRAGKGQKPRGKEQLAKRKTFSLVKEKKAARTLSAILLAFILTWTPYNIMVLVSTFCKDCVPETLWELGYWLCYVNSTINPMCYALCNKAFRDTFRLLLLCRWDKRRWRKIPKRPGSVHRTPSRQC
Sequence of D(2) dopamine receptor (Homo sapiens) (P14416 whole entry, looked up): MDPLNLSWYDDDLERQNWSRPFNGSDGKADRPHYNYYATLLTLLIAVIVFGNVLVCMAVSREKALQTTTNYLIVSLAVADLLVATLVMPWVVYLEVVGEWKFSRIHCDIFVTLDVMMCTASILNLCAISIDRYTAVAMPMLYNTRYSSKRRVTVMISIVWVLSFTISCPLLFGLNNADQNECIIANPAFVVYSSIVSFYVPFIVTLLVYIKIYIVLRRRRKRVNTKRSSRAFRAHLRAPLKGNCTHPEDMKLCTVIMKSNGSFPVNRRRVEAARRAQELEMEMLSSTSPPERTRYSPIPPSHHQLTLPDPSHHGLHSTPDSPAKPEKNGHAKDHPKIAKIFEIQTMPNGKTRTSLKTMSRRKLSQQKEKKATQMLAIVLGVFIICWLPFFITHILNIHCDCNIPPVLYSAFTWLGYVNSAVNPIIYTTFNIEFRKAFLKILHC
Sequence of Beta-2 adrenergic receptor (Homo sapiens) (P07550 whole entry, looked up): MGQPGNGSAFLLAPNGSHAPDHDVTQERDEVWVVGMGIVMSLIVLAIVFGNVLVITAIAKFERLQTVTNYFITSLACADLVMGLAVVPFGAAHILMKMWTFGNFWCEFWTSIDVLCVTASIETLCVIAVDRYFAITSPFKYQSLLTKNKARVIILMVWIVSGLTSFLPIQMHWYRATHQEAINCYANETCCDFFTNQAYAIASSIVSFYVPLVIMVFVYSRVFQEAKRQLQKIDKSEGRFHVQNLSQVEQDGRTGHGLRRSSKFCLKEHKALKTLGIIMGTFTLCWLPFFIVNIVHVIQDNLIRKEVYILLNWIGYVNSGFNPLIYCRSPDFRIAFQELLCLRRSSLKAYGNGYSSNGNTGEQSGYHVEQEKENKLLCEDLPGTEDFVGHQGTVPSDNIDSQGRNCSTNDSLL
Sequence of 5-hydroxytryptamine receptor 2A (Homo sapiens) (P28223 whole entry, looked up): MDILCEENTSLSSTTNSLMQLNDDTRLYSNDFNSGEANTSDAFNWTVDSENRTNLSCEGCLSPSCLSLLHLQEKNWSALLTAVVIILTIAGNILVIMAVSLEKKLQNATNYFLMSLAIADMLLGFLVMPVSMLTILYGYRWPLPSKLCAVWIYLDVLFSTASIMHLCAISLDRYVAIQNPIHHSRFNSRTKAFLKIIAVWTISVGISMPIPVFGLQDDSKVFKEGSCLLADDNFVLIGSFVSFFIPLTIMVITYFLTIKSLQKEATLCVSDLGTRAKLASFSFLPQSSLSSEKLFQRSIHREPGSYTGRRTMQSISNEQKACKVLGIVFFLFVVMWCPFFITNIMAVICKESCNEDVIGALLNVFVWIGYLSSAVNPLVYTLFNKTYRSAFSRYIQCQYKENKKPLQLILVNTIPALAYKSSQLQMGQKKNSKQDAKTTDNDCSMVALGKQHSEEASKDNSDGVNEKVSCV
Sequence of KiSS-1 receptor (Homo sapiens) (Q969F8 whole entry, looked up): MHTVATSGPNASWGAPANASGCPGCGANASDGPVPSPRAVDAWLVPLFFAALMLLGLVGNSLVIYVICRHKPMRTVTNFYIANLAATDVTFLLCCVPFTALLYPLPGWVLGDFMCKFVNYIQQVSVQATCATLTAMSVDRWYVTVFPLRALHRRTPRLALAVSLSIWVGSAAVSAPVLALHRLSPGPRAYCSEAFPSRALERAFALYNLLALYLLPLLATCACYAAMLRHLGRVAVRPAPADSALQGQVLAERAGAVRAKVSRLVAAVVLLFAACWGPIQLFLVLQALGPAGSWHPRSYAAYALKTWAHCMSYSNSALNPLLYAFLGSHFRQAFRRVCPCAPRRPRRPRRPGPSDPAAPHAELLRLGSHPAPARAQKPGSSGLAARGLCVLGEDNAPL

With `Nc1ccc([As](=O)(O)O)cc1`, the Potency result in assay [1], in [2], in assay [3], in [4], in assay [5] and in assay [6] was “inactive” in each case. The Potency entry in [7], in [8], in [9], in [10], in assay [11] and in [12] was “inactive” each time. For the same molecule, the Potency entry in assay [13], in [14], in [15], in assay [16], in [17] and in assay [18] was “inactive” in each case. The Potency result in assay [19] and in assay [20] was “inactive” each time.

In the case of `CN(C)N=O`, the Potency entry in assay [1], in assay [2], in assay [3], in assay [4], in assay [5] and in assay [6] was “inactive” each time. In addition, the Potency entry in assay [7], in [8], in assay [9], in assay [10], in assay [11] and in assay [12] was “inactive” each time. Also, the Potency result in [13], in assay [14], in [15], in assay [16], in [17] and in assay [18] was “inactive” throughout. Besides, the Potency result in [19] and in assay [20] was “inactive” throughout.

For `CNC(=O)NC(O)C(Cl)(Cl)Cl` (configuration not stated), the Potency result in assay [1], in assay [2], in [3], in [4], in assay [5] and in assay [6] was “inactive” throughout. The Potency result in assay [7], in [8], in assay [9], in assay [10], in assay [11] and in assay [12] was “inactive” each time. Further, the Potency entry in assay [13], in assay [14], in [15], in [16], in assay [17] and in assay [18] was “inactive” throughout. For the same molecule, the Potency result in assay [19] was “inactive”.

On to `Clc1ccc(C2(Cn3cncn3)OCCO2)c(Cl)c1`, for which the Potency entry in assay [1], in assay [2], in assay [3], in assay [4], in assay [5] and in [6] was “inactive” each time. Moreover, the Potency result in assay [7], in assay [8], in assay [9], in assay [10], in assay [11] and in assay [12] was “inactive” in each case. In addition, the Potency result in assay [13], in assay [14], in assay [15], in assay [16], in assay [17] and in assay [18] was “inactive” each time. Besides, the Potency result in assay [19] is “inactive”.

`O=C(O)C(F)(F)C(F)(F)C(F)(F)C(F)(F)C(F)(F)C(F)(F)F`: the Potency entry in assay [1], in [2], in assay [3], in assay [4], in [5] and in assay [6] was “inactive” in each case. Besides, the Potency entry in assay [7], in assay [8], in assay [9], in [10], in assay [11] and in assay [12] was “inactive” in each case. The Potency result in [13], in [14], in assay [15], in assay [16], in assay [17] and in [18] was “inactive” throughout. Also, the Potency entry in [19] is “inactive”.

In the case of `CCSC(=O)N1CCCCCC1`, the Potency result in [1], in assay [3], in [4], in assay [5], in assay [6] and in assay [8] was “inactive” in each case. The Potency entry in [9], in assay [10], in assay [11], in assay [12], in [13] and in assay [14] was “inactive” each time. The Potency result in assay [15], in [16], in assay [17], in assay [18], in assay [19] and in assay [20] was “inactive” each time. The Potency in assay [2] was 37.5 µM (active) and inactive; in assay [7], 4.99 µM (active) and 2.57 µM (active).

For `C1CN2CCC1CC2`, the Potency entry in [1], in assay [2], in assay [3], in assay [4], in assay [5] and in [6] was “inactive” throughout. Also, the Potency result in assay [7], in assay [8], in assay [9], in assay [10], in assay [11] and in assay [12] was “inactive” throughout. The Potency result in [13], in [14], in assay [15], in assay [16], in assay [17] and in [18] was “inactive” throughout. Also, the Potency result in assay [19] and in [20] was “inactive” in each case.

These data come from PubChem BioAssay (Tox21).
